From PubChem BioAssay (EPA / NIEHS)
Inconclusive results are not listed. Calls of active or inactive are those of the source. How the source made its calls, unless noted: active means hit-call score of the fitted dose curve at least 0.9, where 1 is the maximum; inactive means score below 0.9.

Tests used:
[1] = CCTE_Mundy_HCI_Cortical_NOG_NeuriteLength: CCTE's Neurite Outgrowth Assay in rat cortical cells for Neurite Length, Mundy Lab (AID 2284213)
How it was run: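 First, rat primary cortical cells were plated and, 2 h later, given test chemical as a 1/10 dilution. Finally, βIII-tubulin immunostaining enabled automated imaging of neurite length.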

[2] = CCTE_Mundy_HCI_Cortical_Synap_Neur_Matur_NeuriteLength: CCTE's Synaptogenesis and Neurite Maturation Assay in rat cortical cells for Neurite Length, Mundy Lab (AID 2284214)
How it was run: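 Cultures of rat primary cortical cells received chemical at DIV 7 and were fixed at DIV 12, after glial arrest with AraC at DIV 5. Neurite length was measured by automated imaging of MAP2 immunofluorescence.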

[3] = CCTE_Mundy_HCI_Cortical_Synap_Neur_Matur_SynapseCount: CCTE's Synaptogenesis and Neurite Maturation Assay in rat cortical cells for Synapse Count, Mundy Lab (AID 2284218)
How it was run: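 Cells were plated, allowed 2 hr to attach, treated with AraC at DIV 5, then exposed to chemicals from DIV 7 until DIV 12. After fixation and MAP2/synaptophysin immunolabelling, synapses per neuron were quantified by automated imaging against DMSO.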

[4] = CCTE_Mundy_HCI_Cortical_Synap_Neur_Matur_NeuriteCount: CCTE's Synaptogenesis and Neurite Maturation Assay in rat cortical cells for Neurite Count, Mundy Lab (AID 2284222);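 further: exposure from day 7 to day 12 in vitro with readout at day 12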
How it was run: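 Primary rat cortical cells were plated, treated with AraC at DIV 5, then exposed to chemicals from DIV 7 through DIV 12. After fixation and immunostaining for MAP2 and synaptophysin, imaging quantified neurites, with DMSO as the negative control.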

[5] = CCTE_Mundy_HCI_Cortical_Synap_Neur_Matur_CellBodySpotCount: CCTE's Synaptogenesis and Neurite Maturation Assay in rat cortical cells for Cell Body Spot Count, Mundy Lab (AID 2284223)
How it was run: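 Read-out: cell body-associated synaptophysin puncta per neuron, imaged after MAP2, synaptophysin and Hoechst staining. Rat cortical cells, AraC DIV 5, chemical dosing DIV 7, fixation DIV 12. Activity fitted in positive direction relative to DMSO baseline.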

[6] = CCTE_Mundy_HCI_hNP1_Pro_ResponderAvgInten: CCTE's Proliferation Assay in human neuroprogenitor cells, Mundy Lab (AID 2284224; active means hit-call score of the fitted dose curve at least 0.9, where 1 is the maximum;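 further: human neural progenitor cells hNP1 derived from WA09 embryonic stem cells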)
How it was run: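 Human neuroprogenitors (hNP1, WA09 lineage) receive test chemical after 40 to 44 hours of attachment. A four-hour BrdU pulse begins twenty hours later, followed by fixation and high content imaging; signal is referenced to DMSO controls.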

[7] = UKN2_HCS_IMR90_cell_viability: Viability Assessment in the University of Konstanz (UKN) Leist Lab Neural Crest Cell Migration Assay in human induced IMR90 Pluripotent Stem Cells (UKN2) (AID 2284233);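 further: viability of neural crest cells differentiated from IMR90 iPSC measured by calcein-AM fluorescence imaging; cells exposed to compound for 24 h after a 24 h migration phase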
How it was run: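 cMINC format, iPSC-derived neural crest (IMR90); 24 h migration (EGF/FGF, N2-S), then 24 h toxicant. Calcein-AM/H-33342 stain 30 min; fluorescence intensity by HCS; DMSO-normalised, bidirectional fitting.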

[8] = CCTE_Mundy_HCI_Cortical_NOG_NeuronCount: CCTE's Neurite Outgrowth Assay in rat cortical cells for Neuron Count, Mundy Lab (AID 2284236; active means hit-call score of the fitted dose curve at least 0.9, where 1 is the maximum;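 further: neurons counted by imaging betaIII-tubulin and Hoechst stained cortical cells; cells exposed to compound for about 48 hours before fixation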)
How it was run: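 Read-out: neuron number by high-content imaging of betaIII-tubulin (Alexa Fluor-488) and Hoechst-labelled rat primary cortical cells.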

[9] = CCTE_Mundy_HCI_Cortical_NOG_BPCount: CCTE's Neurite Outgrowth Assay in rat cortical cells for Branch Point Count, Mundy Lab (AID 2284237)
How it was run: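 Measured 50.33 h after dosing, this morphology endpoint uses rat primary cortical cultures labelled for betaIII-tubulin. Branch points are quantified by high-content imaging, with DMSO as negative control and baseline.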

[10] = CCTE_Mundy_HCI_hNP1_Casp3_7: CCTE's Caspase-Glo 3/7 Assay in human neuroprogenitor cells for Apoptosis, Mundy Lab (AID 2284240)
How it was run: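 Neuroepithelial-lineage stem cells from WA09 embryonic cells were treated with chemicals after 40–44 h of culture. Twenty-four hours later, caspase-3/7 activation was detected luminescently after a 30 min room-temperature reagent step, with DMSO as baseline.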

[11] = CCTE_Mundy_HCI_hNP1_CellTiter: CCTE's Cell Titer-Glo 2 Assay in human neuroprogenitor cells for Viability, Mundy Lab (AID 2284241; active means hit-call score of the fitted dose curve at least 0.9, where 1 is the maximum)
How it was run: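 Measures ATP content in human neural progenitors derived from WA09 embryonic cells. Read-out at 26.5 hours after dosing, with DMSO serving as the negative control and baseline.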

[12] = CCTE_Mundy_HCI_Cortical_Synap_Neur_Matur_NeuronCount: CCTE's Synaptogenesis and Neurite Maturation Assay in rat cortical cells for Neuron Count, Mundy Lab (AID 2284242; active means hit-call score of the fitted dose curve at least 0.9, where 1 is the maximum)
How it was run: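 Cortical cells from rat are plated, treated with AraC at DIV 5, and exposed to test chemicals with a media change at DIV 7. At DIV 12 they are fixed and immunostained (MAP2, synaptophysin), and imaged neuron counts are compared against DMSO controls.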

[13] = IUF_NPC2a_radial_glia_migration_120hr: Leibniz Research Institute for Environmental Medicine (IUF) 120-hour Neural Progenitor Cell Migration Assay for Radial Glia Migration (NPC2a) (AID 2284298)
How it was run: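 Hoechst-stained nuclei imaged at 120 h; algorithm maps sphere core by densest nuclei, sets migration edge at density threshold, gives radial glia migration distance (um) per well vs DMSO. hNPC spheres (0.3 mm), PDL/laminin, DMEM/F12 3:1 + 1% N2.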

[14] = IUF_NPC2a_radial_glia_migration_72hr: Leibniz Research Institute for Environmental Medicine (IUF) 72-hour Neural Progenitor Cell Migration Assay for Radial Glia Migration (NPC2a) (AID 2284299)
How it was run: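 Single 0.3 mm neurospheres were plated per well in N2 differentiation medium and exposed from the start of differentiation. After 72 hours, brightfield images were taken and radial glia migration from the sphere core edge was measured manually in four directions, averaged per well.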

[15] = IUF_NPC2b_neuronal_migration_120hr: Leibniz Research Institute for Environmental Medicine (IUF) 120-hour Neural Progenitor Cell Migration Assay for Neuron Migration (NPC2b) (AID 2284300)
How it was run: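 hNPC spheres, PDL/laminin, DMEM:F12 3:1 + 1% N2, 37C/5% CO2; 7 concentrations + solvent control (DMSO ≤0.1%), 5 d exposure, half-feed day 3. Fix 120 h, TUBB3 ICC, HCI: mean neuron migration distance ÷ glia distance.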

[16] = IUF_NPC3_neuronal_differentiation_120hr: Leibniz Research Institute for Environmental Medicine (IUF) 120-hour Neuronal Differentiation Assay (NPC3) (AID 2284301)
How it was run: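 Neuronal differentiation of primary human neural progenitors measured by high-content imaging: percent TUBB3+ of Hoechst+ nuclei within migrated area at 120 h, seven-point serial dilution plus solvent control, gain or loss relative to DMSO.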

[17] = IUF_NPC4_neurite_length_120hr: Leibniz Research Institute for Environmental Medicine (IUF) 120-hour Neuronal Morphology Assay for Neurite Length (NPC4) (AID 2284302)
How it was run: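 Neurons from differentiating human fetal neural progenitor spheres are scored for average neurite length after five days of compound exposure. Fitting uses DMSO as negative control.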

[18] = IUF_NPC4_neurite_area_120hr: Leibniz Research Institute for Environmental Medicine (IUF) 120-hour Neuronal Morphology Assay for Neurite Area (NPC4) (AID 2284305; active means hit-call score of the fitted dose curve at least 0.9, where 1 is the maximum)
How it was run: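 Endpoint at 120 h: automated imaging of TUBB3/Hoechst-stained differentiating human neural progenitor spheres, neurite area per neuron from skeletonization. DMSO solvent control, not above 0.1%, set the baseline; medium was half-replaced on day 3.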

[19] = IUF_NPC2-5_cytotoxicity_72hr: Cytotoxicity Assessment at 72 hours in the Leibniz Research Institute for Environmental Medicine (IUF) Neural Progenitor Cell Migration and Differentiation Assay for Cytotoxicity (NPC2-5) (AID 2284306; active means hit-call score of the fitted dose curve at least 0.9, where 1 is the maximum;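 further: LDH release into supernatant measured by resorufin fluorescence marking membrane damage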)
How it was run: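 Primary human neural progenitor spheres migrate and differentiate on laminin. Compound is present from the start of differentiation, with DMSO kept at or below 0.1%. At 72 h, supernatant LDH is quantified fluorometrically, with values fitted in the positive direction.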

[20] = IUF_NPC2-5_cytotoxicity_120hr: Cytotoxicity Assessment at 120 hours in the Leibniz Research Institute for Environmental Medicine (IUF) Neural Progenitor Cell Migration and Differentiation Assay (NPC2-5) (AID 2284307; active means hit-call score of the fitted dose curve at least 0.9, where 1 is the maximum)
How it was run: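 hNPC spheres on PDL/laminin, N2 medium, 37C; 7 concs + solvent control, DMSO ≤0.1%; 5-day exposure, half medium changed day 3. LDH in supernatant at 120 h, resazurin→resorufin fluorescence, gain-of-signal.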

[21] = IUF_NPC2-5_cell_number_120hr: Cell Number Assessment at 120 hours in the Leibniz Research Institute for Environmental Medicine (IUF) Neural Progenitor Cell Migration and Differentiation Assay (NPC2-5) (AID 2284308);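 further: count of Hoechst-stained nuclei in migration zone around plated human neural progenitor spheres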
How it was run: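 Hoechst-stained nuclei within the migration area were counted by automated high content imaging after 120 h. Single hNPC spheres differentiated on poly-D-lysine/laminin in DMEM/F12 (3:1) with 1% N2, compound present throughout, DMSO ≤0.1%.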

[22] = IUF_NPC2-5_viability_120hr: Viability Assessment at 120 hours in the Leibniz Research Institute for Environmental Medicine (IUF) Neural Progenitor Cell Migration and Differentiation Assay (NPC2-5) (AID 2284312)
How it was run: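 Human fetal (GW 16-19) neural progenitor spheres of 0.3 mm were plated on poly-D-lysine/laminin in N2 differentiation medium and exposed from day 0 for 120 h, with half-medium refresh at day 3. Viability was read as alamar blue resazurin-to-resorufin fluorescence against DMSO.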

[23] = CCTE_Mundy_HCI_iCellGluta_NOG_NeuriteLength: CCTE's Neurite Outgrowth Assay in iCellGluta cells for Neurite Length, Mundy Lab (AID 2284318; active means hit-call score of the fitted dose curve at least 0.9, where 1 is the maximum)
How it was run: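 Automated high-content imaging of betaIII-tubulin (Alexa Fluor-488) and Hoechst-stained cells gave neurite length, normalized to the DMSO baseline.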

[24] = IUF_NPC1_cytotoxicity_72hr: Cytotoxicity Assessment at 72 hours in the Leibniz Research Institute for Environmental Medicine (IUF) Neural Progenitor Cell Proliferation Assay (NPC1) (AID 2284332; active means hit-call score of the fitted dose curve at least 0.9, where 1 is the maximum;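 further: rising LDH signal means more cytotoxicity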)
How it was run: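 Membrane-integrity loss is scored from LDH released into the medium, detected as resorufin fluorescence, with activity fitted upward relative to baseline. Test material stays on human fetal-derived progenitor spheres for 72 h.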

[25] = CCTE_Mundy_HCI_iCellGluta_NOG_NeuriteCount: CCTE's Neurite Outgrowth Assay in iCellGluta cells for Neurite Count, Mundy Lab (AID 2284342; active means hit-call score of the fitted dose curve at least 0.9, where 1 is the maximum;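 further: chemical exposure about 48 hours starting 2 hours after plating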)

Measured: outcome

CC(C)O
inactive: all assays above
